This note sets out measurements from PubChem BioAssay (NCATS).

The nature of assay [1]: Quantitative High-Throughput drug screen in 47 multiple myeloma cell lines against the NCATS MIPE library collection: OCIMY1_PLB cell viability assay (AID 1918979). Also: nearly all actives have a fitted effect of over 35% in size.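 As to viability: 100% = DMSO-only wells and 0% = cell-free media-only wells.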 Summed up:
(§1)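 qHTS format: cells plated (500/well), pin-dosed with MIPE 4.0 compounds, kept 48 h at 37 °C. Readout was CellTiter-Glo luminescence, median RLU.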

Assay [2] is described as follows: Quantitative High-Throughput drug screen in 47 multiple myeloma cell lines against the NCATS MIPE library collection: MM1S_ATCC cell viability assay (AID 1918980). Also: nearly all actives have a fitted effect of over 45% in size.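 As to viability (% of control): 100% = wells with DMSO only and 0% = wells with media only.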 In outline: as §1
Assay [3] can be described thus: Quantitative High-Throughput drug screen in 47 multiple myeloma cell lines against the NCATS MIPE library collection: MM1R_ATCC cell viability assay (AID 1918981). Also: nearly all actives have a fitted effect of over 35% in size. Summed up: as §1
Assay [4] in a line: Quantitative High-Throughput drug screen in 47 multiple myeloma cell lines against the NCATS MIPE library collection: LP1_DSMZ cell viability assay (AID 1918982). Also: nearly all actives have a fitted effect of over 35% in size. Summed up:
as §1

Assay [5] is described as follows: Quantitative High-Throughput drug screen in 47 multiple myeloma cell lines against the NCATS MIPE library collection: L363_DSMZ cell viability assay (AID 1918984). Also: nearly all actives have a fitted effect of over 40% in size. The settings on record: L363 myeloma viability, CellTiter-Glo ATP luminescence, 48 h; viability (% of control): at 45.8 µM (top of the series). In outline:
as §1

Assay [6] can be described thus: Quantitative High-Throughput drug screen in 47 multiple myeloma cell lines against the NCATS MIPE library collection: KMS34_JCRB cell viability assay (AID 1918985). Also: nearly all actives have a fitted effect of over 40% in size. In outline: as §1
The nature of assay [7]: Quantitative High-Throughput drug screen in 47 multiple myeloma cell lines against the NCATS MIPE library collection: OCIMY7_PLB cell viability assay (AID 1918987). Also: nearly all actives have a fitted effect of over 65% in size. The settings on record: OCI-MY7 myeloma viability, CellTiter-Glo ATP, 48 h; viability (% of DMSO): at 45.8 µM (top of the series). Summed up: as §1
A short description of assay [8]: Quantitative High-Throughput drug screen in 47 multiple myeloma cell lines against the NCATS MIPE library collection: OCIMY5_PLB cell viability assay (AID 1918988). Also: nearly all actives have a fitted effect of over 65% in size. Summed up: as §1
Assay [9] can be described thus: Quantitative High-Throughput drug screen in 47 multiple myeloma cell lines against the NCATS MIPE library collection: OPM1_PLB cell viability assay (AID 1918989). Also: nearly all actives have a fitted effect of over 40% in size.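 As to viability (% of control): 100% = DMSO-only wells and 0% = media-only wells.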 Summed up:
as §1

Assay [10] in a line: Quantitative High-Throughput drug screen in 47 multiple myeloma cell lines against the NCATS MIPE library collection: KMS28PE_JCRB cell viability assay (AID 1918983). Also: nearly all actives have a fitted effect of over 35% in size. Summed up: as §1

Records with an inconclusive call do not appear. Activity calls are given as the source filed them. Calls follow the shape of the dose curve; as a rule, active = well fitted cell-killing curve with a large enough effect; inconclusive = small, poorly fitted or top-dose-only effect, or effect the other way; inactive = no such curve, though single readings can be large or run the other way.
Potency is read from the fitted curve at half-maximal effect.

For the compound `O=c1[nH]nc(OCCCc2ccc(Cl)cc2)c(NCc2cccnc2)c1Br`, the Potency in assay [1] was 18.7 µM (active); in assay [2], 8.33 µM (active); in assay [3], 16.6 µM (active); in [4], 14.8 µM (active); in assay [5], 3.72 µM (active); in assay [6] it was 20.9 µM (active). Moreover, the figures for the Potency in assay [7], in [8] and in assay [9] were 7.43 µM (active), 18.7 µM (active) and 4.69 µM (active), respectively.
Take `COC(=O)Nc1ccc(-c2nc(N3CCOCC3)c3cnn(C4CCN(C(=O)OC)CC4)c3n2)cc1`: the Potency is 5.26 µM (active) in [1]; 0.0066 µM (active) in assay [2]; 0.743 µM (active) in assay [3]; 0.235 µM (active) in assay [4]; 1.18 µM (active) in assay [10]; 0.0935 µM (active) in assay [5]. Moreover, the Potency in [6] was 1.05 µM (active); in assay [7] it was 0.0235 µM (active); in assay [8], 1.18 µM (active); in assay [9] it was 0.372 µM (active).
In the case of `O=C(Nc1ncc(SCCN2CCCC2)s1)[C@]1(c2ccc(S(=O)(=O)C3CC3)cc2)C[C@@H]1C1CCCCC1`, the Potency in assay [1] is 26.4 µM (active); in assay [2] it was 20.9 µM (active); in [3], 16.6 µM (active); in assay [4], 20.9 µM (active); in assay [10] it was 23.5 µM (active); in assay [5] it was 7.43 µM (active). The Potency in assay [6] is 18.7 µM (active); in assay [7], 18.7 µM (active); in [8], 14.8 µM (active); in assay [9] it was 16.6 µM (active).
Regarding `OC[C@H]1O[C@@H](O[C@H]2[C@@H](O)[C@@](O)(CO)O[C@@H]2CO)[C@H](O)[C@@H](O)[C@@H]1O`, the Potency entry in [1], in assay [2], in [3], in assay [4], in [10] and in [5] was “inactive” throughout. The Potency entry in assay [6], in assay [7], in [8] and in assay [9] was “inactive” throughout.
As for `C[C@H]1COC2=C1C(=O)C(=O)c1c2ccc2c1CCCC2(C)C`, the Potency result in [1] and in [5] was “inactive” each time. The Potency in assay [2] was 26.4 µM (active); in assay [3], 20.9 µM (active); in [4] it was 18.7 µM (active); in [7] it was 13.2 µM (active); in assay [8], 20.9 µM (active); in [9], 20.9 µM (active).
With `O=S(=O)(O)c1ccc2cc(N=Nc3cc(S(=O)(=O)O)c4cccnc4c3O)ccc2c1`, the Potency entry in assay [1] was “inactive”. Moreover, the Potency in [2] was 13.2 µM (active); in assay [3], 20.9 µM (active); in [10], 18.7 µM (active); in assay [8], 9.35 µM (active); in assay [9], 13.2 µM (active).
Regarding `c1ccc(-c2oc3ncnc(NC[C@@H]4CCCO4)c3c2-c2ccccc2)cc1`, the Potency entry in assay [1] is “inactive”. Besides, the Potency in assay [2] was 18.7 µM (active); in assay [3] it was 23.5 µM (active); in assay [10], 26.4 µM (active); in [8], 14.8 µM (active); in assay [9], 13.2 µM (active).
With `COc1c(C)c2c(c(O)c1CC=C(C)CCC(=O)OCCN1CCOCC1)C(=O)OC2`, the Potency is 10.5 µM (active) in [1]; 6.62 µM (active) in [2]; 11.8 µM (active) in [3]; 4.69 µM (active) in [10]; 5.9 µM (active) in assay [6]; 3.72 µM (active) in assay [7]. Further, the Potency is 5.26 µM (active) in assay [8] and 8.33 µM (active) in [9].
In the case of `Nc1ncnc2c1ncn2[C@@H]1O[C@H](CO)[C@@H](O)[C@@H]1O`, the Potency result in [1] was “inactive”. Also, the Potency in assay [2] is 0.743 µM (active); in [3], 20.9 µM (active); in assay [5], 1.05 µM (active); in assay [6], 18.7 µM (active); in [8], 16.6 µM (active); in [9], 20.9 µM (active). Further, the viability (% of DMSO) in assay [7] is 126% (active).
For the compound `COc1cc([C@H]2Oc3cc([C@H]4Oc5cc(O)cc(O)c5C(=O)[C@H]4O)ccc3O[C@H]2CO)ccc1O`, the Potency is 20.9 µM (active) in assay [1]; 9.35 µM (active) in assay [2]; 23.5 µM (active) in assay [3]; 20.9 µM (active) in assay [10]; 20.9 µM (active) in assay [6]; 8.33 µM (active) in [7]. Moreover, the Potency in assay [8] was 10.5 µM (active); in assay [9], 14.8 µM (active). Besides, the Potency entry in assay [5] was “inactive”.
`CC(=O)NCCC(=O)N[C@@H](CCC(N)=O)C(=O)N[C@@H](CO)C(=O)N[C@@H](CCC(N)=O)C(=O)N[C@@H](CCC(N)=O)C(=O)N[C@H](C(=O)N[C@@H](Cc1ccccc1)C(=O)N[C@]1(C)CCCCCCC=CCCC[C@@](C)(C(=O)N[C@@H](CCC(N)=O)C(=O)N[C@@H](CC(N)=O)C(N)=O)NC(=O)[C@H](CC(C)C)NC(=O)[C@H](CC(C)C)NC(=O)[C@@H](CCCNC(=N)N)NC(=O)[C@H](Cc2c[nH]c3ccccc23)NC(=O)[C@H](CC(C)C)NC(=O)[C@H](CC(N)=O)NC1=O)[C@H](C)O`: the Potency in assay [1] was 20.9 µM (active); in assay [2] it was 20.9 µM (active); in [3], 26.4 µM (active); in assay [10], 18.7 µM (active); in assay [7] it was 20.9 µM (active); in assay [9] it was 26.4 µM (active).
Consider `O=C(O)C1=CC(O)C(O)[C@H](O)C1` (stereo partly drawn), for which the Potency entry in [1], in [2], in [3], in assay [4], in [6] and in assay [9] was “inactive” each time.
`CC(O)=C(C#N)C(=O)Nc1ccc(C(F)(F)F)cc1`: the Potency entry in assay [1] and in assay [5] was “inactive” throughout. Further, the Potency in [2] was 16.6 µM (active); in assay [3], 16.6 µM (active); in [10] it was 16.6 µM (active); in assay [6], 18.7 µM (active); in assay [8], 16.6 µM (active); in [9], 16.6 µM (active).
As for `COc1ccc2ccc(=O)oc2c1CC=C(C)C`, the Potency is 23.5 µM (active) in assay [1]; 2.96 µM (active) in [2]; 13.2 µM (active) in assay [3]; 10.5 µM (active) in assay [5]; 13.2 µM (active) in assay [6]; 8.33 µM (active) in assay [8]. Moreover, the Potency entry in assay [9] was “inactive”.
Regarding `Cc1ccc(NC(=O)c2cccc(N(C)C)c2)cc1NC(=O)c1ccc(O)cc1`, the Potency result in [1] and in [5] was “inactive” in each case. The Potency in [2] was 0.418 µM (active); in assay [3], 4.18 µM (active); in [7] it was 0.059 µM (active); in assay [8] it was 1.32 µM (active); in [9], 23.5 µM (active).
